From the supplement of paper PMC11732987, “Enantioselective OTUD7B fragment discovery through chemoproteomics screening and high-throughput optimisation” (Communications Chemistry, 2025)

Columns and labels:
Assay in all cases: log2 ratio of Biotin-Ahx-Ub-VS probe labelling (fragment/DMSO); higher = less target engagement (more negative = stronger competition), active = hit call of the paper (q ≤ 0.05, log2 ratio ≤ -1)
Settings in all cases: compound concentration: 200 uM; treatment time: 3 h
OTUD6B = target: T1, OTUD6B (UniProt Q8N6M0)
T1 sequence (whole entry): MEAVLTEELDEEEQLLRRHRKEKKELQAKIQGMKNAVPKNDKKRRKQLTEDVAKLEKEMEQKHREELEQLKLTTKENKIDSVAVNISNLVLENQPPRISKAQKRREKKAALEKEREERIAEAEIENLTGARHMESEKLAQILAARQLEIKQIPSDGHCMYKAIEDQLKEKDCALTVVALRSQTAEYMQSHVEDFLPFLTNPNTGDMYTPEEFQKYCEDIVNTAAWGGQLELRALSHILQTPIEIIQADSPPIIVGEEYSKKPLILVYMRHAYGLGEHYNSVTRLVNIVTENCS
Procedure, shortened: (§1)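 Fragment (200 µM) or vehicle was incubated for 3 h with triplicate HEK293T lysate samples of 495 µg, which were then treated with Biotin-Ahx-Ub-VS at 0.5 µM final for 1 h. Labelled DUBs were enriched on NeutrAvidin, digested with LysC and trypsin, and analysed by diaPASEF LC-MS/MS. Values are average log2 fragment/vehicle ratios from an unpaired t-test on global-median-normalised Spectronaut label-free quantities, using proteins with ≥2 unique peptides.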

OTUD7B = target: T2, OTUD7B (UniProt Q6GQQ9)
T2 sequence (whole entry): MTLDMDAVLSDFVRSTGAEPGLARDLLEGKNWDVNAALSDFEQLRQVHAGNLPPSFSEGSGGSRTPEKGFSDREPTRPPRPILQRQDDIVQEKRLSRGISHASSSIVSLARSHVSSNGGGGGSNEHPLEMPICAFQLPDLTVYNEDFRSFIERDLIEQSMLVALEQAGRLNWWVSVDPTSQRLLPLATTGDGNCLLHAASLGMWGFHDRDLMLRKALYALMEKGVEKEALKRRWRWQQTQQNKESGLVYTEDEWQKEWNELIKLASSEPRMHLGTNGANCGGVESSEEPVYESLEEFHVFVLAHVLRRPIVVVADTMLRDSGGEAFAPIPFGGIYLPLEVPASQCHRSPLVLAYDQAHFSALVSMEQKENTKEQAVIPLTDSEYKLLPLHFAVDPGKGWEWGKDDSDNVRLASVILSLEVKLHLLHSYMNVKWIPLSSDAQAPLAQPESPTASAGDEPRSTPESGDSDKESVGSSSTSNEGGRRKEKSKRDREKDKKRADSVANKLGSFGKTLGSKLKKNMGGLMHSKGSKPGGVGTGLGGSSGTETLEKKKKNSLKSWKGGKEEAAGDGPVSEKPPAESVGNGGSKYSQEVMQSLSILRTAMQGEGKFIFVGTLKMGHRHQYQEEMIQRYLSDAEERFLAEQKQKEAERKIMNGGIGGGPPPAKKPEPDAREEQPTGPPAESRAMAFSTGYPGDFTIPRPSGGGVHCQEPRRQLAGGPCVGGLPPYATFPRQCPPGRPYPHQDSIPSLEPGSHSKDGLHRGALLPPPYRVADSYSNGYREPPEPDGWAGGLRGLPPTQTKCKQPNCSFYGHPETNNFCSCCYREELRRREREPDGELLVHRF
Procedure, shortened: as §1

PRPF8 = PRPF8 (UniProt Q6P2Q9)
Procedure, shortened: as §1

PSMD7 = target: T3, PSMD7 (UniProt P51665)
T3 sequence (whole entry): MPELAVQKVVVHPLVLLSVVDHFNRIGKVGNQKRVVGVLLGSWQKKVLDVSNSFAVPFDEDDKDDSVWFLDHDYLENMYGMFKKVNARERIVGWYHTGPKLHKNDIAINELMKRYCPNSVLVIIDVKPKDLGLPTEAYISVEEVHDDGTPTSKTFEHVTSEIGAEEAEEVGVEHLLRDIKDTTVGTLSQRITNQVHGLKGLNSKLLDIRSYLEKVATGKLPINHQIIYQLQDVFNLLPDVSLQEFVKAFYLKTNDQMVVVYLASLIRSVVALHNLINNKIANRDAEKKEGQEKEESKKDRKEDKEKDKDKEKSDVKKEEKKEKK
Procedure, shortened: as §1

UCHL1 = UCHL1 (UniProt P09936)
Procedure, shortened: as §1

UCHL3 = target: T4, UCHL3 (UniProt P15374)
T4 sequence (whole entry): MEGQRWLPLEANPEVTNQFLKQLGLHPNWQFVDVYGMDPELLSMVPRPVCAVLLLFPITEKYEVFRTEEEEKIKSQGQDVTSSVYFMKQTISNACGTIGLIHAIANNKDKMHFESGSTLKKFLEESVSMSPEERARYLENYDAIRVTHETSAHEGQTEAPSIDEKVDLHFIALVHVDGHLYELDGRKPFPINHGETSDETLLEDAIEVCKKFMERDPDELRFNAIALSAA
Procedure, shortened: as §1

UCHL5 = target: T5, UCHL5 (UniProt Q9Y5K5)
T5 sequence (whole entry): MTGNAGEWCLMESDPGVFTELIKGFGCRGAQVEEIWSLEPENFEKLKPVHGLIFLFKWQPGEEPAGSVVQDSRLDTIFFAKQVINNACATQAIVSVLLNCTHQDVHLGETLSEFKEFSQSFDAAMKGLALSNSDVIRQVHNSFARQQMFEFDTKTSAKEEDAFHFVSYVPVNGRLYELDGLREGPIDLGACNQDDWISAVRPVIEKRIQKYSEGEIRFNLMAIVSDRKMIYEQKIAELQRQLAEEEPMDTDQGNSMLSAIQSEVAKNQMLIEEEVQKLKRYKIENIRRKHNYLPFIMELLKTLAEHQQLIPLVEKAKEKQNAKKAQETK
Procedure, shortened: as §1

USP10 = USP10 (UniProt Q14694)
Procedure, shortened: as §1

USP15 = target: T6, USP15 (UniProt Q9Y4E8)
T6 sequence (whole entry): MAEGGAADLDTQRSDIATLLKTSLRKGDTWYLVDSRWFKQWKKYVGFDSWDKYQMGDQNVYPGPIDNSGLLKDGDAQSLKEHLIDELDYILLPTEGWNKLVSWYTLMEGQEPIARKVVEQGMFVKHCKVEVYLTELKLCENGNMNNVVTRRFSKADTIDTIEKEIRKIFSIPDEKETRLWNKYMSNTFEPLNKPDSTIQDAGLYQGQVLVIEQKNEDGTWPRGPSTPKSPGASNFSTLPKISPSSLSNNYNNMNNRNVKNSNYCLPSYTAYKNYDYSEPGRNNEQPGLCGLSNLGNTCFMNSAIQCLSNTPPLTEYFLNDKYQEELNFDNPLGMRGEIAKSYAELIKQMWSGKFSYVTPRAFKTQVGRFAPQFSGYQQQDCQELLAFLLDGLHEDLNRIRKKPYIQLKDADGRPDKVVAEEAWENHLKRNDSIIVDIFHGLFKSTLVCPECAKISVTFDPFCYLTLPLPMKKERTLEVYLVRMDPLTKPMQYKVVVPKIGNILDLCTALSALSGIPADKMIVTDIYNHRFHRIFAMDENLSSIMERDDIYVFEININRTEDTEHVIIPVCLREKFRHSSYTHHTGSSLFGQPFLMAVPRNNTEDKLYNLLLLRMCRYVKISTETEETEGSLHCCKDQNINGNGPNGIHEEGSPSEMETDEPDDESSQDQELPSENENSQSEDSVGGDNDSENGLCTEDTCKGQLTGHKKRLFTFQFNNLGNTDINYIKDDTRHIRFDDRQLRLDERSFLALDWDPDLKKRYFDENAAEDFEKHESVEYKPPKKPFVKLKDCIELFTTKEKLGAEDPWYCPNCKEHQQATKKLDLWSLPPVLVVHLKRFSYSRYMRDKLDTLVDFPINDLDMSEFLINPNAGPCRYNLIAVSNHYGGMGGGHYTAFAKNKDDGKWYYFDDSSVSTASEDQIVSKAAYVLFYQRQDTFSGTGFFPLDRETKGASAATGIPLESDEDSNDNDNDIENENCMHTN
Procedure, shortened: as §1

USP16 = USP16 (UniProt Q9Y5T5)
Procedure, shortened: as §1

Measured: log2 ratio of Biotin-Ahx-Ub-VS probe labelling

Chain of USP16 (Q9Y5T5 whole entry, looked up): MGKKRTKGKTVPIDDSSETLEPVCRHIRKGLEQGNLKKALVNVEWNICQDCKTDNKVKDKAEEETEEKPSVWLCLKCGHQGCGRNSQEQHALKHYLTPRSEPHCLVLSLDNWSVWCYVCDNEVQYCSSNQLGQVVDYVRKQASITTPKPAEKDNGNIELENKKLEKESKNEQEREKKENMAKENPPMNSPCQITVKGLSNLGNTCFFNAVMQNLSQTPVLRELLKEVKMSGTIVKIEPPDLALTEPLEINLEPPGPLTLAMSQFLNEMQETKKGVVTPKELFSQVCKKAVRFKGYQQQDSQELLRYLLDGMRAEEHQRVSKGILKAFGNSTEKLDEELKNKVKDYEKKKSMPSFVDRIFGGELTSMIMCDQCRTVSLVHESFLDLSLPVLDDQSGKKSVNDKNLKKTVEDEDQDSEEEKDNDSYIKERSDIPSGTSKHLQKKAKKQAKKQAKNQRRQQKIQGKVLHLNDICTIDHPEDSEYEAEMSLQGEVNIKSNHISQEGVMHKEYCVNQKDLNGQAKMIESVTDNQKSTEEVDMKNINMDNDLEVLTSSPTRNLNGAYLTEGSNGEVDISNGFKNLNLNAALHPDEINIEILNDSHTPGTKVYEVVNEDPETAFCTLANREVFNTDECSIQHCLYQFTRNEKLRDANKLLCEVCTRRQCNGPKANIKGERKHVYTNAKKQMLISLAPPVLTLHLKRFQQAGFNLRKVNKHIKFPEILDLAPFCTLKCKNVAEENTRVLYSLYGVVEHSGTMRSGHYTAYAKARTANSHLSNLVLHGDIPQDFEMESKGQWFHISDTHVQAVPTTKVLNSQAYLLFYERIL
Chain of UCHL1 (P09936 whole entry, looked up): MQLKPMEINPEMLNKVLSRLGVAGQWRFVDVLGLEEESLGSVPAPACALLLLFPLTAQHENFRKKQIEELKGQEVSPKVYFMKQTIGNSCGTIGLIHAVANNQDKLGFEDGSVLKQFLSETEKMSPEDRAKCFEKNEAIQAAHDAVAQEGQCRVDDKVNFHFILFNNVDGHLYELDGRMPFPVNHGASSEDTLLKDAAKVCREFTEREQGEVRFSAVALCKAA
Chain of USP10 (Q14694 whole entry): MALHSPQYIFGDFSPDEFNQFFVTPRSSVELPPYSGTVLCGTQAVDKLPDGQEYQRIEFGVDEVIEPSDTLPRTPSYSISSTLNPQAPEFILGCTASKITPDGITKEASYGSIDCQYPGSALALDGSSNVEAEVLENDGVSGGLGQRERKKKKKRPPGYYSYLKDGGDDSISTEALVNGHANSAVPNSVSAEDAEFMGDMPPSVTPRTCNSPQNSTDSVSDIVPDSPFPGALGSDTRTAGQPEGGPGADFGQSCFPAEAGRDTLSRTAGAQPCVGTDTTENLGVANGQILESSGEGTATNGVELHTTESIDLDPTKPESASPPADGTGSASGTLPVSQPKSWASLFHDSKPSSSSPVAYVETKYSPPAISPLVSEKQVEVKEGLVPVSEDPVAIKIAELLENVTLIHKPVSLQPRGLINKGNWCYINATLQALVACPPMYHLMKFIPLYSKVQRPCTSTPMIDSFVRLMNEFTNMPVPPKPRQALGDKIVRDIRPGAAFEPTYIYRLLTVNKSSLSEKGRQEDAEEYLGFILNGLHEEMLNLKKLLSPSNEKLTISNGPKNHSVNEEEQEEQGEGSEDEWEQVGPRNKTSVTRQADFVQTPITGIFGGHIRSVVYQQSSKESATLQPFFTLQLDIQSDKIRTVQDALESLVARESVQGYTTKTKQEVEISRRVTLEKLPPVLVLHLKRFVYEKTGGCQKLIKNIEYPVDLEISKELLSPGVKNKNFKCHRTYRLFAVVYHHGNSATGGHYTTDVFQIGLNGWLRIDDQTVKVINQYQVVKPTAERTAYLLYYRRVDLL

Cl.Cn1nc2c(c1CNC(=O)CCl)CCCC2
active: OTUD7B -1.04 | UCHL1 -1.7
inactive: OTUD6B -0.361 | PRPF8 -0.184 | PSMD7 -0.299 | UCHL3 0.314 | UCHL5 -0.368 | USP10 -0.24 | USP15 -0.224 | USP16 -0.4
